From PubChem BioAssay AID1569 (National Center for Advancing Translational Sciences (NCATS), 2009)
Inconclusive results are not listed. Active and inactive are the calls of the source. Calls come from the whole dose curve; as a rule, active = well fitted inhibition curve with a large enough effect; inconclusive = small, poorly fitted or top-dose-only effect, or effect the other way, or another doubt; inactive = no such curve, though single readings can be large or run the other way.

Assay: Confirmation Concentration-Response Assay for lipid storage modulators; note: nearly all actives have a fitted effect of over 80% in size
Conditions: Drosophila S3 cells, lipid droplet BODIPY/CellTracker ratio, 18-24 h
Excerpt: NIH Molecular Libraries Probe Production Centers Network [MLPCN] NIH Chemical Genomics Center [NCGC] MLPCN Grant: 1 R03 MH085686-01 Assay Submitter (PI): Beller, Mathias; Max-Planck-Institut fur Biophysikalische Chemie NCGC Assay Overview: Storing lipids as a reservoir for energy or the anabolism of elementary metabolites is a common feature of probably all cells and is conserved from bacteria to humans. The universal cellular lipid storage organelle is the so-called lipid storage droplet (LD). Although ubiquitous, LDs share a simple structure composed of a hydrophobic core that harbors the storage lipids, which is shielded by a droplet-specific phospholipid monolayer to which proteins are attached. […] Exo1 identified in the primary screen (AID 1519) and several analogs were measured in the lipid storage assay as 24-point concentration-response curves to confirm potency and SAR.
We dispensed 4 uL of cells at 1.25 x 10^6 cells/mL into LoBase Aurora COC 1,536-well plates (black walled, clear bottom) with a bottle-valve solenoid-based dispenser (Aurora) to obtain 5,000 cells/well. […] Fluorescence was detected by excitation of the fluorophores with a 488-nm laser on an Acumen Explorer (TTP Lab Tech). […] Cells were detected using channel 3 (575- 640 nm) with 5-um width and 100-um depth filters. The ratio of the total intensity in PMT channel 1 over total intensity of channel 3 was also calculated. […]
Potency is the fitted concentration of half-maximal effect.

## O=C(Nc1cccc(Cl)c1)OC1CN2CCC1CC2 (configuration not stated)
  Potency: 8.88 µM (active)

## COc1cc2c(cc1OC)[C@@H]1C(=O)c3ccc4c(c3O[C@@H]1CO2)C[C@H](C(C)C)O4
  Potency: 0.0499 µM (active)
